In the supplement of paper PMC6555819 one finds PBM binding z-score data, which are given here for seven sequences.

Experiment in all cases: PBM binding z-score (relative to random genomic background probes); higher = stronger binding; sequences stand for … in GC…GCGATTGACAGCGTAGAATGAAGG
Test [1] relates to FXR:RXRa (NR concentration 270 nM, RXRa partner concentration 90 nM). Summed up: (§1)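 Each nuclear receptor dimer, without ligand, was incubated for 1 h on custom Agilent 4×180K protein-binding microarrays. Binding was detected with antibodies against each partner (one per run), and scanned fluorescence was regression-normalized. The binding z-scores are referenced to random human genomic background probes.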

For test [2], the system named is LXRa:RXRa (NR concentration 270 nM, RXRa partner concentration 90 nM). In outline:
as §1

Test [3] has as its system LXRa homodimer (NR concentration 270 nM). Summed up:
as §1

The subject of test [4] is LXRb:RXRa (NR concentration 270 nM, RXRa partner concentration 90 nM). In outline:
as §1

Test [5] has as its system LXRb homodimer (NR concentration 270 nM). Summed up:
as §1

In test [6] the test system is PPARa:RXRa (NR concentration 270 nM, RXRa partner concentration 90 nM). In outline: as §1
For test [7], the system named is PPARg:RXRa (NR concentration 180 nM, RXRa partner concentration 90 nM). In outline: as §1
The subject of test [8] is PPARg:RXRa 270nM:90nM, anti-RXR (NR concentration 270 nM, RXRa partner concentration 90 nM). Summed up:
as §1

Test [9] concerns PPARg:RXRa 30nM:10nM, anti-RXR (NR concentration 30 nM, RXRa partner concentration 10 nM). In outline: as §1
The test system of test [10] is PPARg:RXRa 90nM:30nM, anti-RXR (NR concentration 90 nM, RXRa partner concentration 30 nM). In outline:
as §1

Test [11] concerns PPARg:RXRa DBDmut IVT, anti-RXR (DBD mutation: RXRa K156A/R161A, NR concentration 270 nM, RXRa partner concentration 90 nM). In outline:
as §1

Test [12] has as its system PPARg:RXRa IVT, anti-PPARg (NR concentration 270 nM, RXRa partner concentration 90 nM). In outline:
as §1

For test [13], the system named is PPARg DBDmut:RXRa IVT, anti-PPARg (DBD mutation: PPARg1 K132A/R137A, NR concentration 270 nM, RXRa partner concentration 90 nM). In outline: as §1
Test [14] concerns PPARg DBDmut IVT, anti-PPARg (DBD mutation: PPARg1 K132A/R137A, NR concentration 270 nM). In outline:
as §1

Test [15] concerns PPARg homodimer (NR concentration 180 nM). Summed up: as §1
Test [16] has as its system PXR:RXRa (NR concentration 270 nM, RXRa partner concentration 90 nM). In outline:
as §1

The subject of test [17] is PXR homodimer (NR concentration 270 nM). Summed up: as §1
Test [18] relates to RARa:RXR (NR concentration 270 nM, RXRa partner concentration 90 nM). In outline:
as §1

In test [19] the test system is RARa homodimer (NR concentration 270 nM). Summed up: as §1
Test [20] relates to RARb:RXRa (NR concentration 270 nM, RXRa partner concentration 90 nM). In outline: as §1

Regarding AGTCAAAGTTCAGGACGAGGTAACTTAAAGCACG, the PBM binding z-score in test [1] was 4.45; in [2], 3.83; in test [3], 1.38; in [4] it was 2.1; in test [5] it was 0.364; in test [6], 3.59. Moreover, the PBM binding z-score in test [7] is 4.72; in [8], 4.85; in test [9] it was 2.02; in [10] it was 3.7; in test [11] it was -0.0506; in test [12] it was 2.05. Besides, the PBM binding z-score in test [13] came out at 0.457; in test [14] it was 0.0759; in test [15], 1.75; in [16], 3.24; in test [17], 1.4; in test [18] it was 2.84. For the same sequence, the PBM binding z-score is 1.02 in test [19] and 4.25 in [20].

With AGAATGAGGTTAAGATCAAGGAAACAGAATACAT, the PBM binding z-score in test [1] was 1.93; in test [2] it was 1.78; in [3] it was 0.0429; in test [4], 1.71; in test [5] it was -0.221; in test [6] it was 3.67. For the same sequence, the PBM binding z-score in test [7] came to 2.49; in test [8] it was 2.3; in [9], 0.939; in test [10], 1.76; in test [11] it was 2.65; in test [12], 2.43. The PBM binding z-score in test [13] was 1.67; in test [14], 0.683; in [15], 0.598; in [16], 1.13; in [17] it was 0.0373; in test [18], 1.75. Besides, the results for the PBM binding z-score in test [19] and in test [20] were 0.928 and 1.88, respectively.

Take TCGTGTAGATCAAAGGTTAAGAAAGCCGAAGCCT: the PBM binding z-score in test [1] is 1.91; in [2] it was 1.98; in [3], 0.381; in [4], 1.83; in [5], 0.049; in [6] it was 3.91. Also, the PBM binding z-score in test [7] came to 5.73; in test [8] it was 6.47; in [9], 5.88; in test [10], 6.62; in test [11] it was 0.876; in [12], 2.22. Also, the PBM binding z-score in test [13] was -0.315; in test [14], -0.277; in [15] it was 1.21; in test [16] it was 1.9; in test [17], -0.215; in test [18], 2.68. The figures for the PBM binding z-score in test [19] and in test [20] were 0.495 and 1.86, respectively.

GCTTGTAGATCAAGGTTAAGCAAGACTAAGCTAA: the PBM binding z-score in [1] was 0.263; in test [2], 0.428; in test [3] it was -0.624; in test [4], 0.0406; in test [5], -0.925; in test [6], 1.77. Also, the PBM binding z-score is 1.05 in [7]; 1.94 in test [8]; 0.405 in [9]; 1.6 in test [10]; 1.5 in test [11]; 1.36 in [12]. Also, the PBM binding z-score is -0.46 in [13]; -0.377 in test [14]; 0.0849 in test [15]; 0.191 in [16]; -0.43 in test [17]; 1.07 in [18]. In addition, the PBM binding z-score in test [19] is -0.348; in [20] it was 0.844.

In the case of TCTTGTAGATCAAGAGAGGTTAAGAAAGTGCGCT, the PBM binding z-score in [1] was 0.516; in test [2] it was 3.28; in test [3], 0.0219; in test [4], 1.46; in [5], -0.672; in test [6] it was 1.44. The PBM binding z-score in test [7] was -0.217; in [8], 1.2; in test [9], 2.19; in test [10], 1.72; in test [11], 0.899; in test [12] it was 0.319. Moreover, the PBM binding z-score was -0.033 in test [13]; -0.382 in test [14]; -0.0736 in test [15]; 2.95 in test [16]; 0.139 in test [17]; 1.6 in [18]. Further, the PBM binding z-score in test [19] was -0.753; in [20], 0.635.

Consider AGAACGAGGGCGATGAGTTGATAGCACGGGTGGC, for which the PBM binding z-score was -0.358 in test [1]; -0.46 in test [2]; -0.764 in [3]; -0.815 in test [4]; -0.754 in test [5]; -0.167 in test [6]. The PBM binding z-score was 0.665 in [7]; -0.212 in test [8]; -0.297 in test [9]; -0.297 in [10]; 0.888 in [11]; 0.217 in test [12]. Also, the PBM binding z-score is -0.427 in [13]; -0.338 in test [14]; -0.143 in [15]; 0.367 in test [16]; 1.89 in [17]; -0.627 in [18]. Also, the PBM binding z-score was -0.34 in test [19] and 0.39 in test [20].

For TCATATATGTAAAAGGTGAAAGTCGGTGTGGTAA, the PBM binding z-score in [1] is 0.511; in [2] it was 1.25; in [3], -0.0169; in [4], 1.75; in test [5], 0.0133; in test [6], 3.72. The PBM binding z-score came to 5.15 in [7]; 6.15 in test [8]; 5.45 in [9]; 7 in [10]; 2.46 in [11]; 2.83 in [12]. Also, the PBM binding z-score in test [13] is 0.873; in test [14], 0.794; in test [15] it was 1.98; in test [16], 1.21; in test [17], -0.143; in [18], 1.85. For the same sequence, the results for the PBM binding z-score in test [19] and in test [20] were 1.14 and 1.9, respectively.
